What all share (parameters): scale not given: direction of the effect not stated beside the values
Experiment [1] addresses Protein translocase subunit SecA (Escherichia coli (strain K12)) (UniProt P10408). Briefly: Assay to Identify E. coli SecA ATPase Inhibitors. It counts as functional. Particulars: 30 µM.
For experiment [2], the target named is T1, Ubiquitin-activating enzyme e1, putative (Leishmania donovani (strain BPK282A1)) (UniProt E9BSI1).
T1 sequence (whole entry): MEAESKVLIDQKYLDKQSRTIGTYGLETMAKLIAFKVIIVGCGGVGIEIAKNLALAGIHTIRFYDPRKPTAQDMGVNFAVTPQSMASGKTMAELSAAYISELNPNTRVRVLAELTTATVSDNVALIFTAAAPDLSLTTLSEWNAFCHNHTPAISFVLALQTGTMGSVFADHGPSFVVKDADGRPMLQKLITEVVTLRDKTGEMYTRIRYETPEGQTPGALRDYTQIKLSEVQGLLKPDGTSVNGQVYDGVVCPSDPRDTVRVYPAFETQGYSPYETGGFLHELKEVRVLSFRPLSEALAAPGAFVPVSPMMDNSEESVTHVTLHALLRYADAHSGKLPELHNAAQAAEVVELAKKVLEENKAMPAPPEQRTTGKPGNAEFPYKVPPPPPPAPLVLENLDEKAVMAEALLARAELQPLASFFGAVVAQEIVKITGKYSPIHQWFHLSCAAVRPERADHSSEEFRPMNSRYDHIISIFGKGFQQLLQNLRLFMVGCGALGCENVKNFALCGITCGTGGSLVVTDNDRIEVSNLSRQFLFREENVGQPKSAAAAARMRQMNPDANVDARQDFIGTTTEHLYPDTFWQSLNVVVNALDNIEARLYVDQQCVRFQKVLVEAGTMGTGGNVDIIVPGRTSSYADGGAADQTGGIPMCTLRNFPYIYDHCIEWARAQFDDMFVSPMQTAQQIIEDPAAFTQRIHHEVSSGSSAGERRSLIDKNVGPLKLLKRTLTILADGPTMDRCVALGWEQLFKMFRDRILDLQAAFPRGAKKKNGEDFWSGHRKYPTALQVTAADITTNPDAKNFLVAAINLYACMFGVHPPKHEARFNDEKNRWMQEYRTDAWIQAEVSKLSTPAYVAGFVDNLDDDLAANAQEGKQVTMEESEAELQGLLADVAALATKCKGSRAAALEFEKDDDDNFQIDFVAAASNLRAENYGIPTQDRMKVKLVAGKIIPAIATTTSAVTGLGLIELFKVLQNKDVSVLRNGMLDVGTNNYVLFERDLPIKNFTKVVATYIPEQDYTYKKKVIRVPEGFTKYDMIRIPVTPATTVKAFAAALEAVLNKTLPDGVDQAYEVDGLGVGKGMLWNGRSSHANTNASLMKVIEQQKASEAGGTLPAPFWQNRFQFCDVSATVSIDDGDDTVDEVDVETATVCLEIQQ
Briefly: Leishmania donovani Ubiquitin Activating Enzyme (LdE1). It counts as functional. Particulars: 30 µM.

Experiment [3] addresses AMP-activated protein kinase, AMPK (Homo sapiens) (UniProt P54646+O43741+P54619+Q9UGJ0+Q9Y478+Q13131+Q9UGI9). Briefly: AMP-dependent Kinase enzyme assay. An in vitro enzyme assay that detects ADP turnover that is directly proportional to AMPK activity. This uses naive AMPK that is activated during the assay with MK-8722. Particulars: 30 µM. It counts as functional.
For experiment [4], the target named is Sialic acid-binding Ig-like lectin 9 (Homo sapiens) (UniProt Q9Y336). Description: Hs-Siglec9 ALPHAscreen SOP 20170721. Particulars: 10 µM.
Sialic acid-binding Ig-like lectin 9 (Homo sapiens), sequence (Q9Y336 whole entry): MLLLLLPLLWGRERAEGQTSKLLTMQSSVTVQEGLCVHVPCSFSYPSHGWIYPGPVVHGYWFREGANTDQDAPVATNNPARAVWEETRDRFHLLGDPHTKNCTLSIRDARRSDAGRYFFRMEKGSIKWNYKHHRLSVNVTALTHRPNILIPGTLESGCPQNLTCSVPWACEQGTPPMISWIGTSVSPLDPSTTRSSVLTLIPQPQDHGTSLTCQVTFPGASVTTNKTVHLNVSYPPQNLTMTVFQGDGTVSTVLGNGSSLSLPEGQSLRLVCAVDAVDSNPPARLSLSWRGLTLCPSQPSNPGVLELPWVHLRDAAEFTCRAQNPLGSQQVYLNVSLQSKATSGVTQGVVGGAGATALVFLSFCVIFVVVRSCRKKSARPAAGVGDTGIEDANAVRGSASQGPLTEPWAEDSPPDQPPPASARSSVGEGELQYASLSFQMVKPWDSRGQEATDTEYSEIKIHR
The test system of another experiment is Trypanosoma cruzi. Description: Trypanosoma cruzi phosphomannomutase and mannose-1-phosphate guanylyltransferase assay. The experiment is classed as functional. The settings on record: 10 µM.
The target in experiment [5] is T2, Arginase-2, mitochondrial (Homo sapiens) (UniProt P78540).
T2 sequence (whole entry): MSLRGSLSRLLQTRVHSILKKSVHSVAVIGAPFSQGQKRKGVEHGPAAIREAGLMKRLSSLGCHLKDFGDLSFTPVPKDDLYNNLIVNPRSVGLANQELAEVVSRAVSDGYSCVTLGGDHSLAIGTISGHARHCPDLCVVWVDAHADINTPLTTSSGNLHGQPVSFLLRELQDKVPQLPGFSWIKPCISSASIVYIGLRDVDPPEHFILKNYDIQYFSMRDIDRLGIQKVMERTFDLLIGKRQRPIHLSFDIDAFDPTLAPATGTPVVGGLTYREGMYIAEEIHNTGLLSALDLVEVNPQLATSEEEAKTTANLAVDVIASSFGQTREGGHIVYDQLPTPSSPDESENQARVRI
Description: in vitro enzyme assay to detect the production of urea directly proportional to the activity of Arginase II. Further: in the data most compounds retested in dose-response had high values. The settings on record: 33.3 µM. It counts as functional.

Experiment [6] has as its target T3, Proteasome subunit beta (Trypanosoma cruzi) (UniProt O96673).
T3 sequence (whole entry): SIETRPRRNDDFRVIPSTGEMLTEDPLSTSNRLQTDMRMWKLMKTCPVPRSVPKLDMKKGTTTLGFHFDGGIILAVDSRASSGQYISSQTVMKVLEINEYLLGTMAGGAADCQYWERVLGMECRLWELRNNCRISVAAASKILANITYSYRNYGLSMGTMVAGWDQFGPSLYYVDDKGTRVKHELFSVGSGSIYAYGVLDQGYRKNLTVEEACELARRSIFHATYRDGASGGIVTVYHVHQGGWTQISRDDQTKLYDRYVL
Description: Trypanosoma cruzi proteasome chymotrypsin-like activity (TcProtChymo) assay. Further: in the data most compounds retested in dose-response had high values. It counts as functional. The settings on record: 9.37 µM.

The next experiment is filed under the species Homo sapiens. Description: To identify inhibition of the IFN signalling (Jak-Stat) pathway via expression of an eGFP reporter gene under the control of an IFN-stimulated response element (ISRE) containing MxA promoter. The experiment is classed as functional. Particulars: 30 µM. (In general: In a reporter assay the amount or activity of a reporter protein is the signal.)

In experiment [7] the target is T4, Tyrosyl-tRNA synthetase, putative (Trypanosoma cruzi (strain CL Brener)) (UniProt Q4DSP6).
T4 sequence (whole entry): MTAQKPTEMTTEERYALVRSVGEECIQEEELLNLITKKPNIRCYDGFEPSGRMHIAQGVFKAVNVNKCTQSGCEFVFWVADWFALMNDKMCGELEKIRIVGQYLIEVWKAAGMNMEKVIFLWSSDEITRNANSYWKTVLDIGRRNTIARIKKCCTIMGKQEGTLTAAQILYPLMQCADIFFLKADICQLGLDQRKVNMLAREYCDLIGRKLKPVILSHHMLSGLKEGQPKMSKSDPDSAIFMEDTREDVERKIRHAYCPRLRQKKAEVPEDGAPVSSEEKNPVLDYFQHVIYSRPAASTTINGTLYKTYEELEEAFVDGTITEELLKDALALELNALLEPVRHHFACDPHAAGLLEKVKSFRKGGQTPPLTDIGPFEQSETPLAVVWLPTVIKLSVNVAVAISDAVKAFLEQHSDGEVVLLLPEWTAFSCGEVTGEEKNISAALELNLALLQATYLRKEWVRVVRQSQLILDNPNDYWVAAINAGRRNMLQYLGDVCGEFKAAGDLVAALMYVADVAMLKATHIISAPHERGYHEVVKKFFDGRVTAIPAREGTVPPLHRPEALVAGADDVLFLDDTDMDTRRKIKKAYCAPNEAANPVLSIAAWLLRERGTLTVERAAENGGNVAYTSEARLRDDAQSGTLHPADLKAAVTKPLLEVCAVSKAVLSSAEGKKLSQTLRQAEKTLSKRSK
Description: Trypanosoma cruzi tyrosyl tRNA synthetase (TcYRS) _High Tyrosine SOP. Further: in the data most compounds retested in dose-response had high values. The experiment is classed as functional. The settings on record: 30 µM.

Experiment [8] deals with T4, Tyrosyl-tRNA synthetase, putative (Trypanosoma cruzi (strain CL Brener)). Description: Trypanosoma cruzi tyrosyl tRNA synthetase (TcYRS) SOP. Particulars: 30 µM. It counts as functional.
Experiment [9] deals with Chromo domain-containing protein 1 (Saccharomyces cerevisiae (strain ATCC 204508 / S288c) (Baker's yeast)) (UniProt P32657). Briefly: ScCHD-1 Enzyme Inhibition Assay. Further: in the data most compounds retested in dose-response had high values. The experiment is classed as functional. Particulars: 30 µM.
Chromo domain-containing protein 1 (Saccharomyces cerevisiae (strain ATCC 204508 / S288c) (Baker's yeast)), sequence (P32657 whole entry, the tested form may be a part): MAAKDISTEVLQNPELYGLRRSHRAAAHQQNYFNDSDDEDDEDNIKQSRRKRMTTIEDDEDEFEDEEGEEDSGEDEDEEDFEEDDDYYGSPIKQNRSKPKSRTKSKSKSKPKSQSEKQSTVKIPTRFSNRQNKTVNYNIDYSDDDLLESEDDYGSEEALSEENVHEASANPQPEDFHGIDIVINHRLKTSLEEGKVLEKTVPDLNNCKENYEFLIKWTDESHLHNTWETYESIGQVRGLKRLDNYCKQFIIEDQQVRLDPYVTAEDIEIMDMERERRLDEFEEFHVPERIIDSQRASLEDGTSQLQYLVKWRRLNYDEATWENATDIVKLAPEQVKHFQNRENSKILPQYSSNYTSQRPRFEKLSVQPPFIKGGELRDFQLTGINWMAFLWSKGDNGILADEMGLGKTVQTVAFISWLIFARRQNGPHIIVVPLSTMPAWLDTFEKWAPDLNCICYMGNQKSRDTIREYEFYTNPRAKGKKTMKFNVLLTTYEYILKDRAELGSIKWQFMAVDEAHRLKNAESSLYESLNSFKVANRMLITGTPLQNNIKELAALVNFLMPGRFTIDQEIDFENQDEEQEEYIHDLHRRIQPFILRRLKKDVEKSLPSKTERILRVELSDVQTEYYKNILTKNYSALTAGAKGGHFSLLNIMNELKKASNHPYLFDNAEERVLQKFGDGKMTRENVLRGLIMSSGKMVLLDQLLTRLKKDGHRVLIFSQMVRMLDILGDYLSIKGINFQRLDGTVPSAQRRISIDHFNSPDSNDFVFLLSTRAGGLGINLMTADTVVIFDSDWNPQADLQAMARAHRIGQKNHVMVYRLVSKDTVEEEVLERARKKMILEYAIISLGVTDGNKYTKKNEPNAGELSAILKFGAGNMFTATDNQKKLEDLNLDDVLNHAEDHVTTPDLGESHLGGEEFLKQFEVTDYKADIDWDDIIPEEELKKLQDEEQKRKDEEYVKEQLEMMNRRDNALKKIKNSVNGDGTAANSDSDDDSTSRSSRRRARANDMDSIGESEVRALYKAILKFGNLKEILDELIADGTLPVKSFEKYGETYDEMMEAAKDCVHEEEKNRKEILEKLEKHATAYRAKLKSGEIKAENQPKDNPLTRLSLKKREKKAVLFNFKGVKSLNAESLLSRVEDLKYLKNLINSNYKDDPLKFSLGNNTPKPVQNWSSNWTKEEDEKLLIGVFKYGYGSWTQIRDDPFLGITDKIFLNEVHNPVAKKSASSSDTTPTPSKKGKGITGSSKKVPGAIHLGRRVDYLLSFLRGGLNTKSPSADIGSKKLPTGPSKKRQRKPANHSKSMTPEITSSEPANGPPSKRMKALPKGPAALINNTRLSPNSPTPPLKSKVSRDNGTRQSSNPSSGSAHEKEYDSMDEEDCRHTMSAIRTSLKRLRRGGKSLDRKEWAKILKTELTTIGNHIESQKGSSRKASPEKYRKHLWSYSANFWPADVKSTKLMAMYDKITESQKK

For some of these results: Results with a measured potency or affinity are listed apart.

Protein translocase subunit SecA (Escherichia coli (strain K12)), sequence (P10408 whole entry): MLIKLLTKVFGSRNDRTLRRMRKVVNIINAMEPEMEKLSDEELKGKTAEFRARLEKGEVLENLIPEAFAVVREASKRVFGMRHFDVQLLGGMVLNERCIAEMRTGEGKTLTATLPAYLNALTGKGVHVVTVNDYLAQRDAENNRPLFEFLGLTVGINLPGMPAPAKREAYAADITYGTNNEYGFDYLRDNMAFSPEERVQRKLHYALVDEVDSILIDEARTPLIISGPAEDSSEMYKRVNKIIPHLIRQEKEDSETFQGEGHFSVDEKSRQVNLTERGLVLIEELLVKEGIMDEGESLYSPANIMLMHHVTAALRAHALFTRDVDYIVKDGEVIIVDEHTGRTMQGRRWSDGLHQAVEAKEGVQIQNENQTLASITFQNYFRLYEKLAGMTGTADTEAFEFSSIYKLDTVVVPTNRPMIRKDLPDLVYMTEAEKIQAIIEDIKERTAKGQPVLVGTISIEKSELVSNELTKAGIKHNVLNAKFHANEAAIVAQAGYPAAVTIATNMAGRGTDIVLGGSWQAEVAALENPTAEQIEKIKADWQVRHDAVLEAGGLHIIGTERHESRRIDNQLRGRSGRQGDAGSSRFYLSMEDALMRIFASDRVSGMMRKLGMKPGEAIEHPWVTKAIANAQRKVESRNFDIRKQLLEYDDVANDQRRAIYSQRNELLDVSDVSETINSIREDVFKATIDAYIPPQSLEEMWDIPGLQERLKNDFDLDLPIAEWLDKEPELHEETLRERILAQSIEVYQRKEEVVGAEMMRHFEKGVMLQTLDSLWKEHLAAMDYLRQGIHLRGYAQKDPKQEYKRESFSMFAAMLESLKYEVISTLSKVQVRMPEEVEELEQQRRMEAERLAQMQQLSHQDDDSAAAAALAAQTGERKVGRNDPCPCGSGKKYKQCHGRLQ

For the compound `O=C(Cc1ccc2c(c1)CCO2)N1CCN(c2cnccn2)CC1`, the Percent Effect in [1] was -4.64%; in [2], -7.89%; in experiment [3], 2.2%; in [4], -0.444%; with Trypanosoma cruzi it was 9.59%; in experiment [5], -1.53%. The Percent Effect in [6] was 0.167%; in the experiment listed under Homo sapiens it was 5.16%; in experiment [7], 3.43%; in experiment [8], 7.32%; in [9], -12.2%.
Consider `CCC1=N[C@@]2(CC[C@@H]3CN(C(=O)Nc4ccc(F)cc4)C[C@@H]32)C(=O)N1`, for which the Percent Effect in experiment [1] is -5.91%; in [2] it was 5.41%; in experiment [3], -0.761%; in [4], -2.41%; in the experiment on Trypanosoma cruzi, 7.42%; in experiment [5], -2.5%. The Percent Effect is 13.1% in [6]; -26.3% in the experiment listed under Homo sapiens; 7.92% in [7]; 8.54% in experiment [8]; -6.29% in experiment [9].
On to `CCn1ncc2c1CCCC2NCc1cc(Cl)c(OC)c(OC)c1` (stereo unspecified), for which the Percent Effect in experiment [1] is -5.26%; in [2] it was 12.7%; in experiment [3], -8.16%; in experiment [4], 14.8%; in the experiment on Trypanosoma cruzi, 3.31%; in [5], 3.04%. Also, the Percent Effect was -0.901% in [6]; 66.8% in the experiment filed under Homo sapiens; 9.36% in experiment [7]; 21.5% in experiment [8]; -6.2% in [9].
Take `Cc1nc(C)n(CC2CCCN2Cc2cc(C)on2)n1` (stereo unspecified): the Percent Effect is -7.09% in experiment [1]; 5.2% in experiment [2]; -68.4% in [3]; -5.71% in experiment [4]; -2.06% with Trypanosoma cruzi; 3.58% in [5]. The Percent Effect in experiment [6] was 12.2%; in the experiment filed under Homo sapiens, 19.8%; in experiment [7] it was 0%; in experiment [8], 7.06%; in experiment [9] it was -23.5%.
`COCCOc1ccc(NC(=O)C2CCC2)cn1`: the Percent Effect in experiment [1] was -2.7%; in [2], 17.7%; in experiment [3] it was 1.58%; in experiment [4], -6%; in the experiment on Trypanosoma cruzi, 0.85%; in [5], 5.7%. The Percent Effect was 15.6% in experiment [6]; -2.54% in the experiment filed under Homo sapiens; 9.36% in experiment [7]; 16.5% in [8]; -6.65% in experiment [9].
Regarding `COCC1CC2(CCN(C(=O)c3occc3C)CC2)CO1` (stereo unspecified), the Percent Effect in [1] is -0.186%; in [2], 2.6%; in [3] it was 22.5%; in experiment [4] it was 0.84%; with Trypanosoma cruzi, -6.61%; in experiment [5], 4.52%. Also, the Percent Effect in [6] is 3.65%; in the experiment listed under Homo sapiens it was 5.99%; in experiment [7], -2.12%; in experiment [8], -1.28%; in experiment [9], -1.99%.
On to `Cc1nccn1CCCC(=O)N1CCC(Nc2cccnn2)CC1`, for which the Percent Effect in experiment [1] was -3.42%; in [2] it was 5.41%; in experiment [3] it was -7.19%; in experiment [4], 11.7%; in the experiment with Trypanosoma cruzi, 4.43%; in experiment [5], -1.6%. Moreover, the Percent Effect in experiment [6] is 3.06%; in the experiment listed under Homo sapiens it was 1.39%; in experiment [7] it was 2.46%; in experiment [8] it was 16.1%; in experiment [9], -8.26%.
Turning to `CCCn1c(C)c(CC(=O)N(C)CCOC)c2c1CC(C)(C)CC2=O`, the Percent Effect in experiment [1] is -3.48%; in experiment [2] it was 5.2%; in experiment [3] it was 0.628%; in experiment [4], 11.4%; in the experiment with Trypanosoma cruzi, 6.59%; in experiment [5], -38.6%. Besides, the Percent Effect in experiment [6] was 3%; in the experiment listed under Homo sapiens, -27.9%; in experiment [7] it was 6.45%; in [8] it was 8.64%; in [9], -8.76%.
For the compound `COc1ccc(S(=O)(=O)N2CCC(S(C)(=O)=O)CC2)cc1C`, the Percent Effect is -3.14% in [1]; 7.79% in experiment [2]; 3.88% in experiment [3]; 0.29% in experiment [4]; 4.04% in the experiment with Trypanosoma cruzi; 1.94% in [5]. For the same compound, the Percent Effect in experiment [6] is 4.7%; in the experiment filed under Homo sapiens it was -5.43%; in experiment [7], 3.17%; in [8], 11.5%; in [9], -6.76%.
As to `Cc1ccoc1-c1nnc(CNCCn2cccn2)o1`, the Percent Effect in experiment [1] is -0.597%; in experiment [2], 22.8%; in [3], -3.87%; in experiment [4], -12.1%; in the experiment with Trypanosoma cruzi it was 3.12%; in [5], 1.52%. The Percent Effect in experiment [6] is 7.29%; in the experiment filed under Homo sapiens, 23.9%; in experiment [7], 7.39%; in experiment [8] it was 24.1%; in experiment [9] it was -15.5%.
In the case of `O=C(NCCCn1cncn1)NCC(c1ccco1)N1CCCCC1` (stereo unspecified), the Percent Effect in experiment [1] was 1.3%; in [2], 10.4%; in experiment [3], 2.22%; in experiment [4], -12.8%; in the experiment on Trypanosoma cruzi, -5.39%; in experiment [5], 5.26%. For the same compound, the Percent Effect is 17.2% in experiment [6]; 12.4% in the experiment filed under Homo sapiens; 4.76% in [7]; 18.8% in [8]; -13.7% in [9].

Source of the values: ChEMBL document CHEMBL3988442, “University of Dundee, Small-Polar-MMV Screening Library” (2021).
